Calls of active or inactive are those of the source. How the source made its calls: active means hit-call score of the fitted dose curve at least 0.9, where 1 is the maximum; inactive means score below 0.9.

This experiment in a line: APR_HepG2_MitoMass_24hr: Apredica 24-hour HepG2 Assay for Mitochondrial Mass (AID 2282912). Particulars: high-content imaging, actives raise or lower the signal. Here is the method: APR_HepG2_24hr is a cell-based, multiplexed-readout assay that uses HepG2, a human liver cell line, with measurements taken at 24 hours after chemical dosing in a 384-well plate.APR_HepG2_MitoMass_24hr is one of 10 assay component(s) measured or calculated from the APR_HepG2_24hr assay. It is designed to make measurements of cell phenotype, a form of morphology reporter, as detected with fluorescence intensity signals by HCS Fluorescent Imaging technology.Data from the assay component APR_HepG2_MitoMass_24hr was analyzed into 1 assay endpoint. This assay endpoint, APR_HepG2_MitoMass_24hr, was analyzed with bidirectional fitting relative to DMSO as the negative control and baseline of activity. Using a type of morphology reporter, gain or loss-of-signal activity can be used to understand changes in the signaling. Furthermore, this assay endpoint can be referred to as a primary readout, because this assay has produced multiple assay endpoints where this one serves a signaling function. To generalize the intended target to other relatable targets, this assay endpoint is annotated to the cell morphology intended target family, where the subfamily is organelle conformation.
Cells were treated with dimethyl sulfoxide (DMSO) as a solvent control at a final concentration of 0.5% v/v or with compounds in DMSO with a resulting final DMSO concentration of 0.5% v/v. Compound treatment was done at concentrations of 0.39, 0.78, 1.56, 3.12, 6.24, 12.5, 25, 50, 100, and 200 uM in duplicate on each plate. Cells were treated with compounds for 1, 24, or 72 hr. Carbonyl […] m-chloro-phenylhydrazone (CCCP) and taxol were used as positive controls for mitochondrial function and cytoskeletal stability, respectively; DMSO served as the negative control for this experiment. Cells were fixed by the direct addition of 50 uL formaldehyde in Hank's Balanced Salt Solution (HBSS) to a final concentration of 3.7%. After incubation in the fixation medium for 30 min at room temperature (293-298 K), cells were rinsed twice with HBSS and treated with cell permeabilization buffer (16 uL of 0.5% Triton X-100) for 10 min at room temperature (293-298 K) before labeling. For mitochondrial membrane potential and mitochondrial measurements, pre-fixed cells were incubated with 50 uL of MitoTracker Red CMXRos (Invitrogen) at a concentration of 250 nM for 30 min before fixation. In the remaining cases, post-fixed cells were labeled by incubation with a multiplexed mixture of primary antibodies in HBSS for 60 min at room temperature (293-298 K) to detect immunoreactivity of c-Jun (1:500), phospho-histone H3 (1:100), phospho-histone H2A.x (1:200), p53 (1:400), alpha-tubulin (1:200) and Hoechst 33342 (2 ug/mL). Cells were labeled for multiplexed imaging on two separate plates: a) Hoechst 33342, MitoTracker Red, phospho-histone H3, and alpha-tubulin, and b) Hoechst 33342, phospho-histone H2A.x, and c-Jun. A final rinse with HBSS (50 uL) was performed before analysis. The primary and secondary antibodies for the proteins were phospho-histone H3 (rabbit anti-phospho-histone H3 and FITC-donkey anti-rabbit IgG), phospho-histone H2A.x (mouse anti-phospho-histone H2A.x and FITC-donkey anti-mouse IgG), c-Jun (rabbit anti-phospho-c-Jun and Cy3-donkey anti-rabbit IgG), p53 (sheep anti-p53 and Cy5-donkey anti-sheep IgG), alpha-tubulin (mouse anti-alpha-tubulin and Cy5-donkey anti-mouse IgG). These antibodies are available as the CellCiphr HepG2 assay kit (Millipore).Digital images of each well were captured using a Cellomics ArrayScan VTI (Thermo Scientific Cellomics) (0.8 NA objective, 0.63x optical coupler, and XF-93 filter set) at 20x magnification. The images were acquired using the autofocus feature of the ArrayScan instrument, which entails the following steps. First, the camera focuses on channel 1 (Hoechst 33342), where nuclei are identified. Second, a Z offset of 1 um is used for capturing mitochondria (MitoTracker Red). […]
`CCN(CC)C(=O)C(C)Oc1cccc2ccccc12` (stereo not given): the call was inactive.
Next, `COc1cc(OC)nc(NC(=O)NS(=O)(=O)c2ncccc2OCC(F)(F)F)n1`: “inactive”; `CCOP(=S)(OCC)Oc1nc(Cl)n(C(C)C)n1`: “inactive”; `CC(C)Oc1cccc(NC(=O)c2ccccc2C(F)(F)F)c1`: “inactive”.
Take `OC(c1ccc(Cl)cc1)(c1ccc(Cl)cc1)C(Cl)(Cl)Cl`: the molecule was called inactive.
Turning to `COc1cc(Cl)c(OC)cc1Cl`, the result was inactive.
As for `COCc1cnc(C2=NC(C)(C(C)C)C(=O)N2)c(C(=O)O)c1` (stereo not given), the call was inactive.
As to `COCC(=O)N(c1c(C)cccc1C)C(C)C(=O)OC` (stereo not given), the result was inactive.
Next, `CCCN(CC)CC1COC2(CCC(C(C)(C)C)CC2)O1` (stereo not given): “inactive”.
Next, `CC1(C)C(C(=O)OC(C#N)c2cccc(Oc3ccccc3)c2)C1(C)C` (stereo not given): “inactive”; `O=P(O)(O)CCCl`: “inactive”; `Clc1nc(Cl)nc(Nc2ccccc2Cl)n1`: “inactive”.
`COP(=S)(OC)SCn1nnc2ccccc2c1=O`: the outcome was inactive.
Consider `COC(=O)N(C(=O)N1CO[C@@]2(C(=O)OC)Cc3cc(Cl)ccc3C2=N1)c1ccc(OC(F)(F)F)cc1`, for which the call was inactive.
Take `CC(C)N1C(=O)c2ccccc2NS1(=O)=O`: the molecule was called inactive.
For `Nc1c(Cl)c(Cl)nc(C(=O)O)c1Cl` the value was “inactive”.
For `CCSC(=O)N1CCCCCC1` the value was “inactive”; for `COP(=S)(OC)Oc1ccc([N+](=O)[O-])c(C)c1`, “inactive”.
Turning to `Cc1c(COC(=O)[C@@H]2[C@H](/C=C(\Cl)C(F)(F)F)C2(C)C)cccc1-c1ccccc1`, the outcome was inactive.
Consider `CSC(=O)c1c(C(F)F)nc(C(F)(F)F)c(C(=O)SC)c1CC(C)C`, for which the outcome was inactive.
Next, `O=c1n(Cl)c(=O)n(Cl)c(=O)n1Cl`: “inactive”; `CNC(=O)Oc1cccc2ccccc12`: “inactive”.
For `O=C(O)c1c(Cl)ccc2cc(Cl)cnc12` the value was “inactive”; for `COC(=O)NS(=O)(=O)c1ccc(N)cc1`, “inactive”.
For `CCOc1cc(C(C)(C)C)ccc1C1COC(c2c(F)cccc2F)=N1` (stereo not given) the value was “inactive”; for `Cn1c(-c2ccccc2)cc(-c2ccccc2)[n+]1C`, “inactive”; for `COC(=O)NC(=S)Nc1ccccc1NC(=S)NC(=O)OC`, “inactive”.
`N#Cc1c[nH]cc1-c1cccc2c1OC(F)(F)O2`: the result was inactive.
For `CN=C=S` the value was “inactive”; for `CC(C)NC(=O)N1CC(=O)N(c2cc(Cl)cc(Cl)c2)C1=O`, “inactive”; for `CNC(=O)N(C)c1nnc(C(C)(C)C)s1`, “inactive”.
Next, `CC(C)=CC1C(C(=O)OCc2coc(Cc3ccccc3)c2)C1(C)C` (stereo not given): “inactive”.
With `COc1ccc(-c2ccccc2)cc1NNC(=O)OC(C)C`, the molecule was classed as inactive.
For `CC1(C)CCC(=Cc2ccc(Cl)cc2)C1(O)Cn1cncn1` (stereo not given) the value was “inactive”.
Next, `CC(C)(C)C(=O)C(Oc1ccc(Cl)cc1)n1cncn1` (stereo not given): “inactive”; `CCOc1nc(F)cc2nc(S(=O)(=O)Nc3c(Cl)cccc3Cl)nn12`: “inactive”; `Nc1cnn(-c2ccccc2)c(=O)c1Cl`: “inactive”.
Next, `CCOc1nc(C(Cl)(Cl)Cl)ns1`: “inactive”; `CC1(C)CON(Cc2ccccc2Cl)C1=O`: “inactive”; `O=C(Nc1ccccc1-c1ccc(Cl)cc1)c1cccnc1Cl`: “inactive”.

Values taken from PubChem BioAssay (EPA / NIEHS).
